# High-throughput results (PubChem BioAssay)
# Casp6 inh – inhibitors of human caspase-6; P55212; purified caspase-6, Z-VEID-R110 cleavage fluorescence; inhibition, % at 12.5 µM; 0.53% of 350,000 active; AID 686996;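 active = mean inhibition across replicates at least about 35%, with every replicate also reaching that limit, limit read from the data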;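 also: 0% = median of neutral control wells and 100% = no fluorescence left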
# Target sequence (P55212 24-179 limits assumed): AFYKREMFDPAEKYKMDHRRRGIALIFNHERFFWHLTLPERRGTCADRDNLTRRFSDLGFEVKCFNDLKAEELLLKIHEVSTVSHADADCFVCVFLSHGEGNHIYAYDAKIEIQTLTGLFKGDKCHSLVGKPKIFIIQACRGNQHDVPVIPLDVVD
# Target sequence (P55212 194-293 limits assumed): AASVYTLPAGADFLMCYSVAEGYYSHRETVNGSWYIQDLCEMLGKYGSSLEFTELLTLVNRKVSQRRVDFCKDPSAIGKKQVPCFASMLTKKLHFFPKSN
# NSD2 inh – blocks human histone methyltransferase NSD2; NSD2 peptide methylation, AlphaScreen, 120 min; inhibition, % at 12.5 µM; 0.54% of 310,000 active; in the data active = inhibition above about 50%
# ARNT-TACC3 inh – disruptors of human ARNT/TACC3 interaction. Q9Y6A5. AlphaScreen His-ARNT PAS-B/GST-TACC3 binding, luminescence; TACC3 fragment carries E629A point mutation. inhibition, % at 9.99 µM. 0.66% of 390,000 active. AID 623870;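 active = mean inhibition of replicates at least 50% and at least half of replicates each reaching 50%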;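 also: 0% = complete ARNT plus TACC3 wells and 100% = ARNT alone without TACC3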
# SIRT5 block – sirtuin-5 (human) deacylase inhibition; Q9NXA8; Purified SirT5, succinyl-peptide AMC, trypsin-coupled fluorescence; inhibition, % at 15 µM; 1.1% of 330,000 active; AID 652115; in the data active = inhibition above about 15%
# Target sequence (Q9NXA8 whole entry, looked up): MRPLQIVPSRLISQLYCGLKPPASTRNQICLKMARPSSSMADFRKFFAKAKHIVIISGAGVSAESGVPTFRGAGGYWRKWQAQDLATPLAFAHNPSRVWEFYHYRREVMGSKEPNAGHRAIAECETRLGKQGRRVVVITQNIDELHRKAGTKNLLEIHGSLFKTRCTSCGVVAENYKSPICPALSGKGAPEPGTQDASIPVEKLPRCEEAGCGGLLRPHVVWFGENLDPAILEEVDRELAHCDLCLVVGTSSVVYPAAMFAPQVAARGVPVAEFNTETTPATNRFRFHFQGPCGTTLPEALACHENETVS
# PfHsp90 yeast 2 – growth inhibition of yeast expressing Plasmodium Hsp90. S. cerevisiae expressing PfHsp90, BacTiter-Glo ATP, 48 h; yeast lacking PDR1 and PDR3 efflux regulators. 0.32% of 310,000 active. inhibition, % at 9.4 µM;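 active = every replicate shows inhibition above about 80%, whatever the replicate mean, limit read from the data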;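 also: 0% = DMSO neutral controls and 100% = 20 µM radicicol positive controls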
# Starred values were filed as active, the others as inactive; / = no result given; ! = repeats disagree. Sampled rows, rich in hits. Any-hit rate of the full collection: about 2.1%.
SMILES,Casp6 inh,NSD2 inh,ARNT-TACC3 inh,SIRT5 block,PfHsp90 yeast 2
COc1ccc(NC(=O)/C=C/c2ccc(Br)o2)cn1,4,/,-3,34*,-10
COCCn1nnnc1C(c1cc2cc(C)ccc2[nH]c1=O)N1CCCCCC1 (centres undefined),/,/,-7,/,-8
COc1cccc(CNC(=O)C[C@H]2C=C[C@H](NC(=O)C3CCC3)[C@H](CO)O2)c1,1,/,1,3,/
COc1cccc(-c2cnc3c(c2)C(=O)N([C@H](C)CO)C[C@H](C)[C@H](CN(C)C(=O)CN(C)C)O3)c1,-1,/,/,-3,/
Cc1ccc(S(=O)(=O)Nc2ccccc2C(O)c2ccccc2)cc1 (centres undefined),0,-3,5,-3,-2
CCOc1ncccc1C(=O)OCC(=O)Nc1c(C)cccc1C,/,-4,-2,/,11
c1cncc(-c2nc3cc4ccccc4cc3[nH]2)c1,0,/,1,-3,16
Cc1coc2c(C)c3oc(=O)c(CC(=O)N[C@@H](CC(C)C)C(=O)O)c(C)c3cc12,7,-1,-7,-4,/
COc1cccc(NC(=O)N(C)C[C@H]2Oc3cc(-c4ccccc4F)ccc3S(=O)(=O)N([C@H](C)CO)C[C@H]2C)c1,-1,/,1,16*,/
CSc1nc2cc(Oc3cccc(Cl)c3Cl)c(Cl)cc2[nH]1,/,/,5,2,109*
O=C(O)CNC(=O)CC1S/C(=N/N=C2/NC(=O)CS2)NC1=O (centres undefined),/,-2,58*,/,-14
O=C1O[C@@H](c2ccccc2)[C@@H](c2ccccc2)N2[C@@H](c3ccc(OCCO)cc3)[C@]3(C(=O)Nc4ccc(C#CC5=CCCCC5)cc43)[C@@H](C(=O)NC[C@H](O)c3ccccc3)[C@H]12,-1,/,27,12,/
C[C@@H]1CN([C@@H](C)CO)C(=O)CCCn2nncc2CO[C@@H]1CN(C)C(=O)Nc1cccc2ccccc12,17,/,1,-3,/
O=C1S/C(=C/c2ccc(N3CCOCC3)o2)C(=O)N1Cc1c(F)cccc1Cl,/,/,4,/,95*
O=C1C2C3C=CC(CNS(=O)(=O)c4ccccc4)(O3)C2C(=O)N1c1ccc(Cl)cc1 (centres undefined),1,-2,-1,-1,105*
C[C@H]1CN([C@@H](C)CO)S(=O)(=O)c2ccc(C3=CCCCC3)cc2O[C@H]1CN(C)C(=O)C1CCCCC1,0,/,11,9,/
C[C@@H]1CN([C@H](C)CO)C(=O)Cc2cc(NC(=O)Nc3ccc(C(F)(F)F)cc3)ccc2O[C@@H]1CN(C)Cc1ccc(C(=O)Nc2ccccc2N)cc1,2,/,-24,0,/
COc1ccc(C2CC(=O)Oc3c(C(CCN4CCCC(C)C4)c4ccc(N(C)C)cc4)c(OC)cc(OC)c32)cc1 (centres undefined),-3,/,20,-1,-4
COc1cc(/C=C(/C#N)c2nc3ccccc3[nH]2)ccc1OCc1ccc(C(=O)O)o1,24,/,40,18*,-2
CCCCCC(O)CCCC(=O)O (centres undefined),0,/,-3,0,5
COc1cc(C(=O)NNC(=O)C2CC=CCC2C(=O)O)cc(OC)c1OC (centres undefined),-2,-2,-7,-5,39
O=C(/C=C/c1ccccc1)Oc1ccccc1O,/,2,/,/,/
C/C=C/c1ccc2c(c1)O[C@@H](CN(C)Cc1ccccc1F)[C@@H](C)CN([C@H](C)CO)S2(=O)=O,0,/,15,5,/
CC(C)=CCc1c2c(c3occ(-c4ccc(O)c(O)c4)c(=O)c3c1O)C=CC(C)(C)O2,1,1,5,2,102*
CC#CC#Cc1cccc(=O)o1,53*,1,-2,-12,5
SMILES,Casp6 inh,NSD2 inh,ARNT-TACC3 inh,SIRT5 block,PfHsp90 yeast 2
COc1ccc2c3c(n(C)c2c1)[C@@H](CO)N(Cc1ccccc1F)CC31CN(C(=O)C2CC2)C1,0,/,/,10,/
COc1cccc(C(=O)N2C[C@@H]3[C@H](c4ccccc42)[C@@H](CO)N3Cc2ccccc2Cl)c1,1,/,1,0,/
COc1cc(/C=C/C(=O)O)cc(S(=O)(=O)NC2CCCC2)c1OC,-1,-3,-8,-3,-30
C/C(=N\Nc1ccc(C(=O)O)cc1)c1ccc2c(c1)Nc1ccccc1S2,21,/,29,24*,-13
CC=Cc1ccc2n(c1=O)C[C@H]1[C@H](CO)[C@@H](C(=O)N3CCC(Cc4ccccc4)CC3)N(C)[C@@H]21 (mixture of isomers),/,/,-3,/,/
CC1CCC2(CC1)NC(=O)N(CC(=O)Nc1sc3c(c1C(N)=O)CCC3)C2=O (centres undefined),42*,2,-23,7,-10
CCS(=O)(=O)NCC[C@@H]1CC[C@@H](NC(=O)C2CCC2)[C@@H](CO)O1,-2,/,-7,0,/
O=C(COC(=O)/C=C/c1ccc(Cl)cc1)NC1CC1,2,0,-5,21*,-7
CC(CN1CCCCC1)C(=O)NNC(=O)C12CC3CC(CC(C3)C1)C2 (centres undefined),43*,-3,-6,9,32
CC1=CN2C(=N)/C(=C/c3ccc([N+](=O)[O-])o3)C(=O)N=C2S1,37*,5,8,21*,97*
CCOc1cc(/C=C2/NC(=O)NC2=O)cc(Br)c1OCc1ccc(C(=O)O)cc1,43*,1,1,13,-8
O=C(O)CSc1cc(C(=O)c2ccccc2O)cn2c(=O)c3c4c(sc3nc12)CCCC4,18,-1,-5,37*,-10
Clc1ccc(Cl)c(OCCN2CCCC2)c1,-6,5,2,16*,-30
CC(C)(C)NC(=O)C1CCN(S(=O)(=O)c2cccc3nsnc23)CC1,55*,-2,-5,-2,0
